Calls of active or inactive are those of the source. Rule for the calls: active = hit-call score of the fitted dose curve at least 0.9, where 1 is the maximum; inactive = score below 0.9.

In general, AC50 refers to the midpoint of the concentration-response curve, whichever way the signal moves.

Read-out in assay [1]: Transforming growth factor beta 1 (TGFb1), TGFB1 (gene 7040)
The assay can be described thus: BSK_KF3CT_TGFb1: BioMAP Diversity Plus: KF3CT Assay for Transforming growth factor beta 1 (TGFb1) Biomarker Activity (AID 2283072). Conditions: primary human keratinocytes with fibroblasts; actives raise or lower the signal. The procedure, abridged:
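ELISA quantifies TGF-b1 at 24 h post-dose in a primary human skin co-culture of keratinocytes and fibroblasts, with gain or loss judged against DMSO. Parallel SRB total-protein staining flags overt cytotoxicity.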

Read-out in assay [2]: C-C motif chemokine 2 (Homo sapiens) (UniProt P13500)
Briefly: BSK_KF3CT_MCP1: BioMAP Diversity Plus: KF3CT Assay for Monocyte Chemoattractant Protein 1 (MCP1/CCL2) Biomarker Activity (AID 2283073). Conditions: primary human keratinocytes with fibroblasts; actives raise or lower the signal. The essentials:
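Human keratinocyte plus foreskin fibroblast primary co-culture exposed to chemical for 24 h. MCP-1 levels measured by ELISA. Bidirectional curve fitting relative to DMSO negative control as baseline.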

Read-out in assay [3]: Matrix Metallopeptidase 9 (MMP9), MMP9 (gene 4318)
Briefly: BSK_KF3CT_MMP9: BioMAP Diversity Plus: KF3CT Assay for Matrix Metallopeptidase 9 (MMP9) Biomarker Activity (AID 2283074).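 For AC50: MMP9 protein level quantified by ELISA in the co-culture.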 Conditions: primary human keratinocytes with fibroblasts; actives raise or lower the signal. The procedure, abridged: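 ELISA read-out of MMP-9 at 24 h post-dosing in a co-culture of human skin keratinocytes and foreskin fibroblasts. Gain or loss of signal was fitted in both directions against DMSO.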

Read-out in assay [4]: urokinase plasminogen activator (uPA), PLAU (gene 5328)
Briefly: BSK_KF3CT_uPA: BioMAP Diversity Plus: KF3CT Assay for urokinase plasminogen activator (uPA) Biomarker Activity (AID 2283075). Conditions: primary human keratinocytes with fibroblasts; actives raise or lower the signal. The essentials:
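Skin co-culture (keratinocytes + foreskin fibroblasts), human primary; 24 h post-dose; uPA by ELISA; gain/loss fit vs DMSO baseline.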

Read-out in assay [5]: CD40, CD40 (gene 958)
Briefly: BSK_LPS_CD40: BioMAP Diversity Plus: LPS Assay for CD40 Biomarker Activity (AID 2283076). Conditions: primary human HUVEC with PBMC; actives raise or lower the signal. The procedure, abridged: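 Primary human umbilical vein endothelial cells co-cultured with peripheral blood mononuclear cells, LPS-stimulated, were dosed with chemical and read 24 h later. CD40 levels were measured by ELISA and fitted bidirectionally against DMSO as negative control and baseline.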

Read-out in assay [6]: E-selectin (Homo sapiens) (UniProt P16581)
Briefly: BSK_LPS_Eselectin: BioMAP Diversity Plus: LPS Assay for Eselectin Biomarker Activity (AID 2283077). Conditions: primary human HUVEC with PBMC; actives raise or lower the signal. The essentials: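 Human umbilical vein endothelial cells co-cultured with peripheral blood mononuclear cells under LPS stimulation; E-selectin measured by ELISA 24 h after chemical dosing. Activity fitted bidirectionally against DMSO as negative control and baseline.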

Read-out in assay [7]: Interleukin-8 (IL8), CXCL8 (gene 3576)
The assay can be described thus: BSK_LPS_IL8: BioMAP Diversity Plus: LPS Assay for Interleukin-8 (IL8) Biomarker Activity (AID 2283078). Conditions: primary human HUVEC with PBMC; actives raise or lower the signal. The essentials: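 Human umbilical vein endothelial cells co-cultured with PBMC were stimulated with LPS; IL-8 levels were measured by ELISA 24 h after chemical dosing. Activity was fitted bidirectionally against DMSO as negative control and baseline.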

The nature of assay [8]: BSK_LPS_SRB: Viability Assessment in the BioMAP Diversity Plus: LPS Assay (AID 2283079).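 Note: total protein by sulforhodamine B absorbance as a cytotoxicity measure; measured one day after compound addition.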 Conditions: primary human HUVEC with PBMC. The essentials: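 Human umbilical vein endothelial cells co-cultured with PBMC (LPS system) were dosed for 24 h. Total protein was stained with 0.1% sulforhodamine B after 10% TCA fixation, read at 560 nm, and fitted bidirectionally against DMSO baseline.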

Read-out in assay [9]: Interleukin-1 alpha (IL1a), IL1A (gene 3552)
The assay can be described thus: BSK_LPS_IL1a: BioMAP Diversity Plus: LPS Assay for Interleukin-1 alpha (IL1a) Biomarker Activity (AID 2283080). Conditions: primary human HUVEC with PBMC; actives raise or lower the signal. The procedure, abridged:
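Human umbilical vein endothelial cells co-cultured with peripheral blood mononuclear cells were LPS-stimulated and exposed to test chemicals for 24 h. IL-1 alpha was quantified by ELISA, with bidirectional curve fitting against DMSO as the negative control and baseline.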

Read-out in assay [10]: Monocyte Chemoattractant Protein-1 (MCP1), CCL2 (gene 6347)
The assay can be described thus: BSK_LPS_MCP1: BioMAP Diversity Plus: LPS Assay for Monocyte Chemoattractant Protein-1 (MCP1) Biomarker Activity (AID 2283081).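 For AC50: co-culture stimulated with LPS; secreted MCP-1 protein quantified by ELISA in culture supernatant.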 Conditions: primary human HUVEC with PBMC; actives raise or lower the signal. The procedure, abridged:
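HUVEC plus PBMC co-culture (human primary cells, LPS system) exposed to test chemical for 24 h; MCP-1 measured by ELISA. Bidirectional curve fitting against DMSO baseline; parallel SRB total-protein staining flags overt cytotoxicity.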

The nature of assay [11]: BSK_LPS_PGE2: BioMAP Diversity Plus: LPS Assay for Prostaglandin E2 (PGE2) Biomarker Activity (AID 2283082). Conditions: primary human HUVEC with PBMC; actives raise or lower the signal. The procedure, abridged: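 PGE2 release measured by ELISA in an LPS-activated co-culture of human umbilical vein endothelial cells and peripheral blood mononuclear cells, read at 24 h post-dosing. DMSO served as baseline for bidirectional curve fitting.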

Read-out in assay [12]: Macrophage colony-stimulating factor (MCSF), CSF1 (gene 1435)
The assay can be described thus: BSK_LPS_MCSF: BioMAP Diversity Plus: LPS Assay for Macrophage colony-stimulating factor (MCSF) Biomarker Activity (AID 2283083). Conditions: primary human HUVEC with PBMC; actives raise or lower the signal. The procedure, abridged: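 Human umbilical vein endothelial cells co-cultured with peripheral blood mononuclear cells were exposed to compound for 24 h. M-CSF levels were measured by ELISA, and bidirectional curve fitting used DMSO as the negative control and baseline.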

Read-out in assay [13]: Tissue Factor, F3 (gene 2152)
Briefly: BSK_LPS_TissueFactor: BioMAP Diversity Plus: LPS Assay for Tissue Factor Biomarker Activity (AID 2283084). Conditions: primary human HUVEC with PBMC; actives raise or lower the signal. The procedure, abridged:
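Human umbilical vein endothelial cells co-cultured with peripheral blood mononuclear cells were dosed and stimulated with LPS. Cell-surface CD142 was quantified by ELISA at 24 h. Activity was fitted bidirectionally against DMSO baseline.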

Read-out in assay [14]: Tumor necrosis factor (Homo sapiens) (UniProt P01375)
The assay can be described thus: BSK_LPS_TNFa: BioMAP Diversity Plus: LPS Assay for Tumour Necrosis Factor alpha (TNFa) Biomarker Activity (AID 2283085).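 For AC50: TNFa protein level quantified by ELISA in the co-culture.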 Conditions: primary human HUVEC with PBMC; actives raise or lower the signal. The essentials: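 TNFa was quantified by ELISA in LPS-activated co-cultures of human endothelial cells and PBMC, 24 h post-dosing. Both increases and decreases versus DMSO were fitted.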

Read-out in assay [15]: Vascular cell adhesion molecule 1 (VCAM1), VCAM1 (gene 7412)
The assay can be described thus: BSK_LPS_VCAM1: BioMAP Diversity Plus: LPS Assay for Vascular cell adhesion molecule 1 (VCAM1) Biomarker Activity (AID 2283086). Conditions: primary human HUVEC with PBMC; actives raise or lower the signal. The procedure, abridged:
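VCAM-1 quantified by ELISA in an LPS-activated co-culture of human endothelial cells and peripheral blood mononuclear cells, read 24 h post-treatment. Fitted in both directions versus DMSO; parallel SRB staining flags overt cytotoxicity.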

Read-out in the next assay: CD38, CD38 (gene 952)
Briefly: BSK_SAg_CD38: BioMAP Diversity Plus: SAg Assay for CD38 Biomarker Activity (AID 2283087). Conditions: primary human HUVEC with PBMC; actives raise or lower the signal. The essentials: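 CD38 quantified by ELISA (fluorescence) in a superantigen-activated endothelial cell–PBMC co-culture at 24 h post-dose. Activity fitted in both directions relative to DMSO; parallel SRB and Alamar Blue cytotoxicity read-outs.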

Read-out in assay [16]: CD40, CD40 (gene 958)
The assay can be described thus: BSK_SAg_CD40: BioMAP Diversity Plus: SAg Assay for CD40 Biomarker Activity (AID 2283088). Conditions: primary human HUVEC with PBMC; actives raise or lower the signal. The essentials:
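Human umbilical vein endothelial cells co-cultured with PBMC; CD40 levels measured by ELISA with fluorescence read-out 24 h after chemical dosing. Gain or loss of signal fitted bidirectionally against DMSO baseline.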

Read-out in assay [17]: Monocyte Chemoattractant Protein-1 (MCP1), CCL2 (gene 6347)
Briefly: BSK_SAg_MCP1: BioMAP Diversity Plus: SAg Assay for Monocyte Chemoattractant Protein-1 (MCP1) Biomarker Activity (AID 2283090). Conditions: primary human HUVEC with PBMC; actives raise or lower the signal. The essentials:
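Values derive from bidirectional fitting of ELISA-measured MCP1 against DMSO controls. Readings were taken 24 h after dosing human vascular endothelial cells co-cultured with peripheral blood mononuclear cells under superantigen stimulation.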

Read-out in assay [18]: TIMP metallopeptidase inhibitor 2 (TIMP2), TIMP2 (gene 7077)
Briefly: BSK_KF3CT_TIMP2: BioMAP Diversity Plus: KF3CT Assay for TIMP metallopeptidase inhibitor 2 (TIMP2) Biomarker Activity (AID 2283071). Conditions: primary human keratinocytes with fibroblasts; actives raise or lower the signal. The essentials:
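TIMP-2 measured by ELISA at 24 h in human keratinocyte/fibroblast primary co-cultures exposed to chemicals. Both increases and decreases were fitted against DMSO. Parallel cultures were stained with SRB for total protein as an overt-cytotoxicity check.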

Read-out in a further assay: CD69, CD69 (gene 969)
Briefly: BSK_SAg_CD69: BioMAP Diversity Plus: SAg Assay for CD69 Biomarker Activity (AID 2283089).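 For AC50: cell surface CD69 protein quantified by ELISA with fluorescence detection.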 Conditions: primary human HUVEC with PBMC; actives raise or lower the signal. The essentials: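 Primary human vascular co-culture (umbilical vein endothelium with peripheral blood mononuclear cells) exposed to test chemical for 24 h. CD69 levels quantified by fluorescence ELISA; DMSO served as negative control for bidirectional fitting.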

Sequence of E-selectin (Homo sapiens) (P16581 whole entry, looked up): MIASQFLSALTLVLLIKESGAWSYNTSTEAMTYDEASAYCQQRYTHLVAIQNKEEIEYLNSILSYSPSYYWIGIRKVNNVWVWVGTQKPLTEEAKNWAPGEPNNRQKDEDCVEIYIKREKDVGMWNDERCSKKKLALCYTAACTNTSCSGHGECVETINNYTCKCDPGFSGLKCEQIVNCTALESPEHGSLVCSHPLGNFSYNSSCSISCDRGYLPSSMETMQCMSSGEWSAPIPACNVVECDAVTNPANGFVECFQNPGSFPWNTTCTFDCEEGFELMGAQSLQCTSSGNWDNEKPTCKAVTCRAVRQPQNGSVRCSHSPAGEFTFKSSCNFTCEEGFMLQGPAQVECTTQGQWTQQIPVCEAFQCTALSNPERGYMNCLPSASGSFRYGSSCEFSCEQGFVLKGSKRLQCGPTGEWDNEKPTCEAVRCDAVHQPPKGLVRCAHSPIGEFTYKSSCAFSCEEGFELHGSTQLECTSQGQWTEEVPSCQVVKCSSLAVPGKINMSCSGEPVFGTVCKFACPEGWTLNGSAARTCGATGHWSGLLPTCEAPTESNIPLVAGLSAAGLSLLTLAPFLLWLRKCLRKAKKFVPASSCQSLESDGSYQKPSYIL
Sequence of Tumor necrosis factor (Homo sapiens) (P01375 whole entry, looked up): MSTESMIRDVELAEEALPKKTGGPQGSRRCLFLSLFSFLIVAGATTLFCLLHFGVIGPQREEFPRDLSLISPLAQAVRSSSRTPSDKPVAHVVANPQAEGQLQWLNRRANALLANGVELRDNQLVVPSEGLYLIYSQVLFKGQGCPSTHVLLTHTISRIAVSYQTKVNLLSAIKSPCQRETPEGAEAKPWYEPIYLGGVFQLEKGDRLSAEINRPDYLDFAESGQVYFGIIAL

`N#CSCSC#N`: the AC50 in assay [1] was 5.17 µM (active); in assay [2], 5.31 µM (active); in [3] it was 6.04 µM (active); in assay [4], 6.91 µM (active); with CD40, CD40 (gene 958) [5], 5.33 µM (active); in assay [6], 6.28 µM (active). The AC50 is 5.94 µM (active) in [7]; 5.37 µM (active) in assay [8]; 5.46 µM (active) in [9]; 10.6 µM (active) in assay [10]; 5.66 µM (active) in [11]; 5.23 µM (active) in assay [12]. Besides, the AC50 is 3.89 µM (active) in assay [14]; 5.56 µM (active) in assay [15]; 5.28 µM (active) with CD38, CD38 (gene 952); 7.73 µM (active) with CD40, CD40 (gene 958) [16]; 11.9 µM (active) in [17]. Also, the outcome in assay [13] was inactive.
On to `CC(C)N(C(=O)SCC(Cl)=C(Cl)Cl)C(C)C`, for which the AC50 is 36.4 µM (active) in assay [18]; 30.5 µM (active) in [2]; 36.6 µM (active) in assay [3]; 32.6 µM (active) in assay [4]; 31.6 µM (active) in [6]; 29.5 µM (active) in [7]. Moreover, the AC50 in assay [8] was 29.1 µM (active); in assay [9] it was 26.4 µM (active); in [10], 31.7 µM (active); in [11] it was 34.7 µM (active); in [12], 29.5 µM (active); in [13] it was 30.1 µM (active). For the same compound, the AC50 is 32.3 µM (active) in [14]; 29.8 µM (active) in assay [15]; 31.3 µM (active) in the assay with CD38, CD38 (gene 952); 30.9 µM (active) in the assay with CD40, CD40 (gene 958) [16]; 31.3 µM (active) in assay [17]. Further, the result in assay [1] was inactive.
`C=C(C)[C@H]1Cc2c(ccc3c2O[C@@H]2COc4cc(OC)c(OC)cc4[C@@H]2C3=O)O1`: the result in assay [18], in [1], in assay [2], in assay [4], in [7] and in [14] was inactive. Moreover, the AC50 in assay [3] is 16.7 µM (active); with CD40, CD40 (gene 958) [5], 6.01 µM (active); in assay [6], 20 µM (active); in assay [8], 10.9 µM (active); in [10], 26.8 µM (active); in assay [11], 0.702 µM (active). For the same compound, the AC50 in assay [12] was 13.4 µM (active); in [13] it was 8.75 µM (active); in assay [15], 5.99 µM (active); with CD38, CD38 (gene 952), 5.59 µM (active); in the assay with CD69, CD69 (gene 969), 3.97 µM (active); in assay [17], 16.7 µM (active).
For the compound `CC(Oc1cccc(Cl)c1)C(=O)O` (configuration not stated), the outcome in assay [18], in assay [1], in assay [2], in [3], in assay [4] and in [6] was inactive. For the same compound, the result in assay [7], in assay [8], in assay [9], in assay [10], in assay [11] and in assay [12] was inactive. For the same compound, the outcome in [13] was “inactive”; in assay [14], “inactive”; in assay [15], “inactive”; in the assay with CD38, CD38 (gene 952), “inactive”; in the assay with CD69, CD69 (gene 969) it was “inactive”; in [17], “inactive”.

The record behind these values is PubChem BioAssay (EPA / NIEHS).
